# Measured values published in PubChem BioAssay (NCI).
# Compounds without any hit were thinned out: in the full panel of roughly 83,000, 20% have a hit.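 Note: values are percent growth. 100 is the growth of untreated cells, values between 100 and 0 indicate rising inhibition; between -100 and 0 indicates cell death.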 Unmarked numbers belong to inactive results. The source made the active and inactive calls. Rule for the calls: active = growth percent below 10; inactive = the rest.
# Experiments:
# Experiment in all cases: NCI-60 one-dose screen, 48 h (100 = growth as untreated, 0 = no growth, -100 = all killed)
# Conditions in all cases: 10 µM unless noted
# [1] = system: DU-145 prostate
# [2] = system: K-562 leukemia
# [3] = system: MALME-3M melanoma
# [4] = system: MDA-MB-231 breast
# [5] = system: RXF 393 renal
# [6] = system: SF-268 CNS
# [7] = system: SF-295 CNS
# [8] = system: SF-539 CNS
# [9] = system: UACC-257 melanoma
# [10] = system: M14 melanoma
SMILES,growth [1],growth [2],growth [3],growth [4],growth [5],growth [6],growth [7],growth [8],growth [9],growth [10]
N#Cc1cnc2ccc(-c3cnc4n[nH]nc4c3)cc2c1N1CCc2cc(F)c(Cl)cc21,14.6%,28.1%,1.37% (active),21.2%,-22.2% (active),16.7%,2.19% (active),2.37% (active),23.9%,21.2%
N#Cc1c(-c2cccs2)cc(-c2cnccn2)nc1SCC(=O)N/N=C/c1ccc(Cl)cc1,104%,96.7%,115%,94.9%,92.2%,102%,98.7%,100%,110%,111%
COc1ccc(C(=O)c2c(N)c(C#N)cn2-c2ccc(Cl)cc2Cl)cc1,110%,93.6%,96.9%,90.8%,97%,100%,98.8%,102%,98.2%,91.2%
Cc1ccc(-c2nc(SCC(=O)c3ccccc3)nc(Nc3ccc(S(N)(=O)=O)cc3)c2C#N)cc1,60.7%,70.1%,33.6%,33%,51.7%,76.7%,36.7%,18.3%,97.4%,36.7%
O=C1c2ccccc2C23C(=C(c4cncnc4)c4ccccc42)CCCN13 (stereo not given),101%,102%,94.7%,101%,104%,91.6%,95.9%,102%,108%,98.6%
O=C(CCCCCC/C=C\c1csc(Br)n1)NO,87.7%,50.5%,66.7%,98.4%,97%,108%,95.4%,78.9%,82%,93.9%
Cc1ccc2c(n1)C(=O)C(Cl)=C(Nc1cccc(C(=O)OC(C)(C)C)c1)C2=O,94.8%,-18.1% (active),127%,74.4%,84.3%,93.4%,104%,105%,72.3%,96.5%
CNCCN(C)c1ccc(Nc2cc(NC3CC3)n3ncc(C#N)c3n2)cc1NC(C)=O,17.5%,10.7%,-5.08% (active),-6.44% (active),-24.5% (active),7.24% (active),12%,6.65% (active),8.4% (active),-20.6% (active)
COc1ccc2[nH]cc(-c3nc(N)nnc3-c3cn(C)c4ccc(Br)cc34)c2c1,48.8%,5.19% (active),42.2%,48.1%,5.35% (active),39.4%,20.1%,18.1%,46.8%,5.3% (active)
CC(C)C(/C=C/c1[nH]ncc1-c1cc(Cl)ccc1O)N1CCOCC1 (stereo not given),100%,82.3%,106%,106%,88.3%,88.5%,96%,97.5%,103%,97.5%
CCN(CC)c1ccc(/C=N/NC(=O)c2ccc(S(N)(=O)=O)cc2)cc1,34.7%,14.7%,8.81% (active),38.3%,-6.07% (active),29.4%,16%,17%,2.22% (active),-1.23% (active)
CCN(CC)CCOc1ccc(C(=C(C)Cc2ccc(OC)cc2)c2ccc(OCCN(CC)CC)cc2)cc1,74.5%,-4.16% (active),-75.5% (active),55.4%,41.9%,70%,52.8%,-45.9% (active),62.6%,-53.6% (active)
Cc1ccc(S(=O)(=O)c2nc(-c3ccc(F)cc3)oc2S(C)(=O)=O)cc1,77%,1.76% (active),-45.6% (active),65%,40.3%,95.1%,95.4%,58.1%,90.3%,64%
O=C1C(SCc2ccccc2)=C(Cl)CN1c1ccc(Cl)cc1,49.5%,52.9%,103%,101%,107%,108%,102%,97.9%,97.2%,78%
CC(C)(C)Nc1nc2c(OCCc3ccccc3)cccn2c1-c1ccc([N+](=O)[O-])cc1,86.2%,39.7%,83.6%,80.9%,63.5%,71.2%,43.8%,76.5%,88.7%,60.5%
CC(Nc1c(C#N)cnc2ccc(-c3cncc(O)c3)cc12)c1ccccc1 (stereo not given),3.93% (active),15.3%,-34.1% (active),14.4%,-24.6% (active),2.54% (active),-13% (active),0.714% (active),18.2%,4.07% (active)
N#CC1=C2NCCCNc3oc(nc3C#N)Cc3ccccc3CC(=N1)O2,99%,12%,97.8%,97.6%,93.2%,101%,108%,99.2%,92.2%,86.4%
CS(=O)(=O)c1ccc(/C(=N/N=C(N)N)c2ccc(Cl)cc2)cc1,101%,40.7%,81.6%,96.1%,82.6%,80.7%,95.4%,91.8%,90.2%,72.8%
O=S(=O)(NCCCNc1nccc(-c2[nH]c(-c3ccccc3)nc2-c2ccc(F)c(O)c2)n1)c1cccc2ccccc12,61.5%,23.3%,32.8%,77.2%,75.4%,75.3%,45.7%,93.7%,44.1%,29.4%
CCN1CCN(c2ccc(NC(=O)Nc3ccc4c(ccn4-c4ccnc(C(=O)NC)c4)c3)cc2C(F)(F)F)CC1,86%,-9.49% (active),-65.2% (active),58.1%,-30.7% (active),83.9%,-47.1% (active),-55.3% (active),96.7%,17.9%
C#CCOc1ccccc1C(OC(=O)c1ccccc1)C(=O)NC(C)(C)C(C)(C)C (stereo not given),108%,78.3%,76.4%,80.8%,74.6%,93.5%,70.3%,102%,81.6%,89.4%
CC1=C(C)C(=O)C(Nc2ccc3c(c2)OCO3)=C(Br)C1=O,109%,3.43% (active),112%,69.4%,105%,96.7%,96.8%,106%,94.3%,105%
CCCCOc1ccc(S(=O)(=O)N2CCN(c3nc(C)cc(N4CCOCC4)n3)CC2)cc1,16.6%,44.3%,107%,3.79% (active),85%,3.91% (active),-22.5% (active),75.9%,-47.2% (active),-15.9% (active)
O=C(/C=C/c1cccc(Br)c1)c1cccc(OCCCCOc2cccc(C(=O)/C=C/c3cccc(Br)c3)c2)c1,109%,90.1%,98%,101%,105%,99.9%,107%,104%,109%,93.9%
Fc1ccc(-c2cn3c(-c4c[nH]c5ccc(Br)cc45)csc3n2)cc1,67.4%,90.3%,51.4%,15.5%,79.6%,50.9%,64.1%,34.3%,93.5%,67.4%
O=C1Nc2ccccc2/C1=C/c1ccc(OCC(=O)c2ccccc2)cc1,99.5%,88.9%,98.4%,96.2%,101%,96.4%,107%,90.6%,105%,95.7%
CCOC(=O)C1=C(C)NC(C)=C(C(=O)OC(C)C)C1c1cccc(C#N)c1 (stereo not given),104%,93.9%,97.2%,95.2%,90.8%,96.9%,106%,104%,104%,105%
